PNC assembly inh: inhibitors of perinucleolar compartment assembly | PC3M PTB-GFP, PNC prevalence imaging, 16 h; hits give low values | activity change (PNC), negative = inhibition, % at 10 µM | actives 3.1% (n = 140,000);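 active = readout at or below -70, meaning at least 70% loss of cells showing the perinucleolar compartment, a nuclear body marking cancer cells; inconclusive = readout between -30 and a set limit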;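 also: plate controls were DMSO wells for no effect and camptothecin positive control wells for full effect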
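Read-out is percentage of cells bearing a perinucleolar compartment, from automated 20x imaging of fixed, Hoechst-stained PC3M PTB-GFP cells. Cells were seeded 4 h, then exposed 16 h to compound (23 nl of library stock) in duplicate plates.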
HPGD inh: blocks human HPGD enzyme activity; P15428; purified HPGD, NADH fluorescence kinetic, PGE2 substrate; Potency, µM, for the others: top-dose activity change, negative = inhibition, hits mostly inhibitors; actives 4.3% (n = 150,000); AID 894; also: potency is read from the fitted curve at half-maximal effect
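NADH formation kinetics: reaction with 30 uM PGE2 and 1 mM NAD+ (final), 20 nM enzyme, Tris-HCl pH 8 with Tween 20, after 15 min compound preincubation at room temperature. Fluorescence change, last versus first of five reads.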
ALDH1A1 inh: ALDH1A1 (human) enzyme inhibition | P00352 | Purified ALDH1A1, NADH fluorescence, propionaldehyde substrate | Potency, µM (titrated, usually from 75.3 µM), for the others: at the top dose activity, negative = inhibition, actives largely listed as inhibitors | actives 7.3% (n = 220,000) | AID 1030;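 also: potency is read from the fitted curve at half-maximal effect; plate controls were no enzyme wells and a reference inhibitor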
12-hLO inh: 12-hLO (ALOX12) enzyme inhibition; P18054; Potency, µM (titrated, usually from 57.1 µM), inactives show at the top dose activity change, negative = inhibition, usual class: inhibitors; actives 0.12% (n = 150,000); AID 1452; purified 12-hLO, xylenol orange hydroperoxide absorbance; active = well fitted inhibition curve with a large enough effect; inconclusive = small, poorly fitted or top-dose-only effect; also: potency is read from the fitted curve at half-maximal effect; nearly all actives have a fitted effect of over 55% in size
Target sequence (P18054 whole entry, looked up): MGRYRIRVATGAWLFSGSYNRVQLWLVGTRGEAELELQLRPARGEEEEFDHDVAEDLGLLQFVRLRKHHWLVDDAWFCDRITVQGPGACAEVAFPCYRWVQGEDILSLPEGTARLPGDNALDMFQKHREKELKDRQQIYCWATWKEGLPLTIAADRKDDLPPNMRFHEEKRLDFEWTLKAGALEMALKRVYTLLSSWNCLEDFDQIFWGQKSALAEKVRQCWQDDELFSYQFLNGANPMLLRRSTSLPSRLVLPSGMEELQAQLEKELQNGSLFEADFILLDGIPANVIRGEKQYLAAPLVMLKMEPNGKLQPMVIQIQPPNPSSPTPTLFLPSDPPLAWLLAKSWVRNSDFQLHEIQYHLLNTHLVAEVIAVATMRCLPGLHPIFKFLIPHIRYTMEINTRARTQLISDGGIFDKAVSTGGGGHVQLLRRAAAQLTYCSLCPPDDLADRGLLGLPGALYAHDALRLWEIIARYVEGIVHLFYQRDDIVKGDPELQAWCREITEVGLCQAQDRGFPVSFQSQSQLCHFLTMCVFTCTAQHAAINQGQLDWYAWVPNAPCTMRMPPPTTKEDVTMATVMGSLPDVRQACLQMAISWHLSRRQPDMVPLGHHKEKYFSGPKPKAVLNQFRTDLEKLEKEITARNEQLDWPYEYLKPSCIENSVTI
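150 nM 12hLO, 25 mM Hepes pH 7.0 + 0.01% Triton X-100; cpd preinc 15 min RT; 40 uM arachidonic acid, 30 min RT; Fe-XO 30 min; A573/A405 ratio as read-out.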
LMNA splice mod: LMNA splicing modulation; actives 0.01% (n = 200,000); HeLa LMNA splicing GFP/RFP minigene ratio, 48 h; Potency, µM (top dose mostly 46.1 µM), inactives show top-dose ratio change, negative = inhibition, hits mostly inhibitors; AID 1487; active = well fitted inhibition curve with a large enough effect in the signal ratio, with a control signal flat, not every such curve was filed as active; inconclusive = small, poorly fitted or top-dose-only effect, or effect the other way, or a change in a side signal; the % refers to the signal ratio; also: potency is read from the fitted curve at half-maximal effect
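S3 HeLa cells stably expressing lamin A-EGFP splicing minigene plus DsRed2, 600 cells/well, 48 h compound exposure at 37C. Laser-scanning cytometry; analysed as GFP (500-530 nm)/RFP (575-640 nm) total intensity ratio; 0.5% DMSO vehicle.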
The depositor's hits bear a star; ? = inconclusive; . = no result shown; [ ] = remark or other dose. A selection: hits, their analogues and other compounds. The true share with any hit is near 10%. Unless noted, calls follow the shape of the dose curve; as a rule, active = well fitted inhibition curve with a large enough effect (not every such curve was filed as active); inconclusive = small, poorly fitted or top-dose-only effect, or another doubt; inactive = no such curve, though single readings can be large or run the other way. Unless noted, % is scaled to controls: 0 for no effect and ±100 for the full control effect.

SMILES	PNC assembly inh	HPGD inh	ALDH1A1 inh	12-hLO inh	LMNA splice mod
O=S(=O)(c1ccccc1)c1nc(-c2ccco2)oc1N1CCCCCC1	13	?	0.2µM*	-4%	23%
COc1ccc(C(=O)n2cc(C(=O)c3cc(C)ccc3O)cn2)cc1	?	-12%	0.4µM*	3%	4%
Cc1c(C(=O)NCc2n[nH]c(=S)n2-c2ccc(F)cc2)cccc1[N+](=O)[O-]	.	.	-1%	.	.
COC(=O)c1ccc(NC(=O)CSC2=NCCN2)cc1	17	-7%	-17%	-4%	-16%
Cn1cnnc1Sc1ccc(C(=O)NCCC(c2ccccc2)c2ccccc2)cc1[N+](=O)[O-]	-19	-20%	20µM*	-1%	8%
Cc1nn(Cc2ccccc2)c(Cl)c1C(=O)NCCc1ccccc1	17	-25%	-12%	0%	3%
CCCn1nnc(NC(=O)c2cc(Br)cc(Br)c2OC)n1	-119*	.	11µM*	-3%	4%
O=C(NC1CC1)c1ccc(C2SCC(=O)N2Cc2ccccc2)cc1 (configuration not stated)	.	.	3%	.	4%[46 µM]
Cc1ccc(-c2cc(C(=O)NCc3cccs3)no2)cc1	20	-8%	15%	4%	12%
COC(=O)c1c(C(=O)NCc2ccccc2)ncn1CC(O)COc1ccccc1 (configuration not stated)	0	-9%	7.9µM*	-1%	-1%
CCC(Oc1ccccc1)C(=O)Nc1ccccc1OCc1cc(=O)n2ccccc2n1 (configuration not stated)	.	.	.	.	-10%[46 µM]
CN1CCCC1CCNS(=O)(=O)c1ccc(Br)cc1 (configuration not stated)	-109*	-2%	3%	-1%	-25%
O=C(/C=C\c1ccccc1)c1ccccc1O	.	.	1%[13.5 µM]	.	.
CCOc1cccc(SCc2noc(C(=O)NCCOC)c2C(=O)O)c1	13	-42%	?	-8%	-5%
C=CCN(CC=C)C(=S)NC(=O)Cc1cccc2ccccc12	.	.	19µM*	.	.
CCOc1cc(/C=N/NC(N)=O)ccc1OCC(=O)Nc1ccc(C)c(C)c1	.	.	-15%	.	.
Cc1noc(C)c1C(=O)N1CCC2(CCCN(c3ccccc3)C2)CC1	.	-6%	-6%	-5%	.
CS(=O)(=O)Nc1cccc(C2=NN(S(C)(=O)=O)C(c3ccc4c(c3)OCO4)C2)c1 (configuration not stated)	51	-11%	0%	-5%	?
Cc1csc2nc(COC(=O)c3ccc(NC(=O)C(C)C)cc3)cc(=O)n12	.	.	.	.	5%[46 µM]
O=C(CC1N=C2c3ccccc3N=C(SCc3ccccc3F)N2C1=O)NCc1ccc2c(c1)OCO2 (configuration not stated)	.	.	.	.	13%[46 µM]
Cc1ccc(C)c(N2C(=O)c3ccc(C(=O)OCC(=O)c4c(N)n(C)c(=O)n(C)c4=O)cc3C2=O)c1	48	-19%	20µM*	1%	-8%
Cc1ccc(C(=O)N/N=C/c2ccc(N3CCOCC3)cc2)c(C)c1	.	.	-14%	.	24%[46 µM]
O=C(CCC1CCCCC1=O)c1ccccc1 (configuration not stated)	?	-19%	-2%	-3%	6%
C[C@]12CC[C@H]3c4ccc(O)cc4CC[C@@H]3[C@H]1CC[C@@H]2OC(=O)CCC1CCCC1	.	-10%	10%[13.5 µM]	-6%[11.4 µM]	?
Cc1ccc(S(=O)(=O)N/N=C/c2ccc(OCC(=O)Nc3ccccc3Cl)cc2)cc1	15	14µM*	-14%	-16%	-7%
SMILES	PNC assembly inh	HPGD inh	ALDH1A1 inh	12-hLO inh	LMNA splice mod
O=C1c2ccccc2C(=O)N1CCCCN(C(=O)c1ccc(Cl)s1)c1ccc(Cl)cc1	94	-17%	4.5µM*	-1%	5%
Cc1cccn2c(=O)c(C=O)c(N3CCCCCC3)nc12	-24	-24%	11µM*	-11%	-4%
O=C1NCCN(Cc2ccc(Cl)c(F)c2)C1CC(=O)N1CCCCO1 (configuration not stated)	.	.	25µM*	.	-2%[46 µM]
COc1ccccc1OCC(=O)NCC(c1ccc(Cl)cc1)N1CCOCC1 (configuration not stated)	.	.	.	.	-6%[46 µM]
CC1CN(c2oc(COc3ccc(Cl)cc3Cl)nc2C#N)CC(C)O1 (configuration not stated)	-100*	?	5%	-10%	-7%
CCN(CC)S(=O)(=O)c1ccc(C(=O)NC(=S)N(CCC#N)Cc2cccnc2)cc1	.	.	?	.	-6%[46 µM]
CN(C)CCNC(=O)c1ccc(-n2c(-c3ccccc3)cc3c2CCCC3)cc1	.	.	.	.	2%[46 µM]
CCCCC/C=C\C/C=C\C/C=C\C=C\[C@@H](O)CCCC(=O)O	.	-5%	5%	1%	.
NC(CO)C(=O)NNCc1ccc(O)c(O)c1O (configuration not stated)	17	-9%	3.4µM*	0%	?
CS(=O)(=O)Nc1ccc(C2=NN(S(C)(=O)=O)C(c3ccccc3)C2)cc1 (configuration not stated)	33	?	?	3%	-3%
COC(=O)C1=C(N)OC2=C(C(=O)CC(C)(C)C2)C1c1cccs1 (configuration not stated)	-12	22µM*	-11%	-4%	2%
COc1ccc(Cn2ccc3nc(C)c(C(=O)Nc4cc(OC)c(OC)c(OC)c4)cc3c2=O)cc1	.	.	.	.	0%[46 µM]
c1cnc2ccc(C(c3nnnn3C3CCCC3)N3CCSCC3)cc2c1 (configuration not stated)	-119*	-7%	2%	7%	-22%
C[C@@]12CC(=O)C3=C(CCCC3=O)N1CCc1ccccc12	.	-2%	-6%	.	.
CC(C)c1ccc(N(CC(=O)NCc2ccc(F)cc2)C(=O)c2csnn2)cc1	.	.	5µM*	.	?
CC(C)(C)c1ccc(C(=O)Nc2ccccc2NC(=O)c2ccco2)cc1	56	-10%	-7%	7%	-6%
Cc1cc(NC(=O)CSc2nc(-c3cccs3)cc(C(F)(F)F)n2)no1	-97*	-12%	?	5%	?
Cc1c(C(=O)O)cccc1-n1c(C)cc(C=O)c1C	.	.	22µM*	.	5%[46 µM]
Cc1c(-c2ccccc2)sc(Br)c1C(=O)N1CCOCC1	1	1.6µM*	13%	7%	0%
c1cncc(-c2nnc(SCc3cccc4ccccc34)o2)c1	?	25µM*	-3%	-2%	0%
Cc1cccc(CCNC(=O)c2sc3nc4n(c(=O)c3c2C)CCCC4)c1	.	.	.	.	7%[46 µM]
Cc1ccc(S(=O)(=O)/N=C2\CN(C)C(=O)N2C)cc1	-113*	-6%	14%	1%	-4%
N#C/C(=C\c1c(N(Cc2ccccc2)Cc2ccccc2)nc2ccccn2c1=O)C(N)=O	-8	-4%	?	-25%	1%
O=C1C=CC(=O)N1CCNc1ncc(C(F)(F)F)cc1Cl	.	.	0.63µM*	.	?
COc1ccc(P(=O)(COc2ccc([N+](=O)[O-])cc2)c2ccc(OC)cc2)cc1	-13	-5%	7.1µM*	-5%	?

Screening data from PubChem BioAssay.
